SMILES strings stand for the structures. Active and inactive are the calls of the source. Rule for the calls: active = hit-call score of the fitted dose curve at least 0.9, where 1 is the maximum; inactive = score below 0.9.

Experiment [1] is described as follows: ATG_CRE_CIS: Attagene CIS-FACTORIAL HepG2 Assay for human cAMP Responsive Element (CRE) binding protein 3 (AID 2282926). The following applies: HepG2 CRE cis-reporter, Attagene multiplexed mRNA; actives raise or lower the signal. Summed up:
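We dosed HepG2 cells bearing multiple cis-promoter reporter units for 24 h and measured reporter mRNA by RT-PCR with capillary electrophoresis detection. Bidirectional concentration-response fitting used DMSO as negative control.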

Experiment [2] deals with CCAAT/enhancer-binding protein beta (Homo sapiens) (UniProt P17676). Kind of experiment: ATG_C_EBP_CIS: Attagene CIS-FACTORIAL HepG2 Assay for human CCAAT/Enhancer Binding Protein (C/EBP) beta (AID 2282927). The following applies: HepG2 Attagene cis-factorial transcription factor reporter; actives raise or lower the signal. Summed up: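 Chemical-treated HepG2 cells (24 h) bearing cis-regulated reporter constructs were processed for total RNA, then reverse transcription, PCR amplification, fluorescent primer extension and fragment analysis; gain- and loss-of-signal were fitted against DMSO.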
Sequence of CCAAT/enhancer-binding protein beta (Homo sapiens) (P17676 whole entry, looked up, the tested form may be a part): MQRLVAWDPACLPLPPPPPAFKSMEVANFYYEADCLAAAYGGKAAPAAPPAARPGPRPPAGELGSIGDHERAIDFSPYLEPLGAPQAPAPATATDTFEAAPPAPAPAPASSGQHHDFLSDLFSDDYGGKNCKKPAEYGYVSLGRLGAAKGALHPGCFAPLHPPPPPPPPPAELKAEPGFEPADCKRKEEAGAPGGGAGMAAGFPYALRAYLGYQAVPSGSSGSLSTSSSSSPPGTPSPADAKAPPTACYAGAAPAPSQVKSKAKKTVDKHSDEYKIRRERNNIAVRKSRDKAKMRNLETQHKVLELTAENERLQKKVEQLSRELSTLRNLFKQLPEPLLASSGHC

Experiment [3] can be described thus: ATG_CMV_CIS: Attagene CIS-FACTORIAL HepG2 Assay for human CMV (Internal Marker) (AID 2282928).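 Note: endpoint acts as a background internal control marker rather than a target.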 The following applies: HepG2 CMV promoter reporter, transcription factor profiling; actives raise or lower the signal. The method, boiled down:
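HepG2 cells transiently transfected with multiple cis-regulated reporter units; 24 h compound exposure. Reporter mRNA quantified by RT-PCR, 6-FAM primer-extension labeling, HpaI digestion and capillary electrophoresis; bidirectional fitting against DMSO baseline.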

A short description of experiment [4]: ATG_DR4_LXR_CIS: Attagene CIS-FACTORIAL HepG2 Assay for human Liver X Receptor (LXR), DR4 submotif (AID 2282929). The following applies: HepG2 Attagene DR4 cis-reporter, mRNA transcription; actives raise or lower the signal. The method, boiled down:
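Total RNA from 24 h-treated, MRTU-transfected HepG2 cells underwent reverse transcription, PCR, fluorescent primer extension and restriction digestion before capillary electrophoresis. Both increases and decreases in reporter signal were fitted against DMSO.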

Experiment [5] has as its target Aryl hydrocarbon receptor (Homo sapiens) (UniProt P35869). Kind of experiment: ATG_Ahr_CIS: Attagene CIS-FACTORIAL HepG2 Assay for human Aryl Hydrocarbon Receptor (Ahr) (AID 2282930). The following applies: HepG2 AhR cis-factorial reporter transcription; actives raise or lower the signal. The method, boiled down:
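Following 24 h of chemical dosing, transfected HepG2 liver cells with cis-driven reporter units were lysed for RNA; reporter mRNA was quantified via RT-PCR and capillary electrophoresis, and responses fitted bidirectionally from DMSO.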

Experiment [6] in a line: ATG_AP_1_CIS: Attagene CIS-FACTORIAL HepG2 Assay for human Activator Protein 1 (AP-1) (AID 2282931). The following applies: HepG2 Attagene cis-factorial AP-1 reporter mRNA; actives raise or lower the signal. The method, boiled down:
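HepG2, transient cis-reporter transfection; 24 h; readout RT-PCR/CE fluorescence; DMSO baseline, gain and loss fitted.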

Experiment [7] can be described thus: ATG_AP_2_CIS: Attagene CIS-FACTORIAL HepG2 Assay for human Activator Protein 2 (AP-2) (AID 2282932). The following applies: HepG2 AP-2 cis-reporter, Attagene transcription factor profiling; actives raise or lower the signal. The method, boiled down: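 Bidirectional curve fitting against DMSO was applied to reporter mRNA signals from HepG2 cells 24 h after dosing. Cis-promoter reporter units, transiently transfected, were read by RT-PCR plus capillary electrophoresis.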

Experiment [8] can be described thus: ATG_BRE_CIS: Attagene CIS-FACTORIAL HepG2 Assay for human Bone Morphogenetic Protein (BMP) Response Element (BRE) (AID 2282933). The following applies: HepG2 BMP response element reporter, Attagene transcription factor profiling; actives raise or lower the signal. Summed up: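 Multiplexed cis-reporter assay, HepG2, 24 h exposure. mRNA from reporter units quantified via RT-PCR/CE; DMSO baseline; bidirectional curve fit.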

Experiment [9] concerns the target Retinoic acid receptor alpha (Homo sapiens) (UniProt P10276). Nature of the experiment: ATG_DR5_RAR_CIS: Attagene CIS-FACTORIAL HepG2 Assay for human Retinoic Acid Receptor Alpha (RARE), DR5 submotif (AID 2282934). The following applies: HepG2 Attagene cis-factorial RARE DR5 reporter, mRNA; actives raise or lower the signal. Summed up:
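Transfected HepG2 reporter cells are exposed to chemicals for 24 h. Then RNA is extracted and the DR5 element reporter transcript is measured by RT-PCR and capillary electrophoresis, with bidirectional curve fitting relative to DMSO.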

A short description of experiment [10]: ATG_E_Box_CIS: Attagene CIS-FACTORIAL HepG2 Assay for human Enhancer Box (E-box) (AID 2282936). The following applies: HepG2 E-box cis-reporter transcription, actives raise or lower the signal. Summed up:
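Multiplexed CIS reporter system in transiently transfected HepG2 cells measures native transcription factor activity. Reporter RNA after 24 h exposure is profiled by RT-PCR-capillary electrophoresis.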

Experiment [11] is described as follows: ATG_M_61_CIS: Attagene CIS-FACTORIAL HepG2 Assay for M61 Transcription Factor (Internal Marker) (AID 2282937). The following applies: HepG2 Attagene CIS-FACTORIAL M61 internal marker reporter; actives raise or lower the signal. Summed up:
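Transfect HepG2 with MRTUs; dose 24 h; isolate RNA; reverse-transcribe with DNase I treatment; PCR-amplify, FAM-label and cut with HpaI for 2 h at 37 C; resolve by CE. Bidirectional fitting against DMSO.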

A short description of experiment [12]: ATG_EGR_CIS: Attagene CIS-FACTORIAL HepG2 Assay for human Early Growth Response 1 (EGR1) (AID 2282938). The following applies: HepG2 Attagene CIS-FACTORIAL EGR reporter mRNA; actives raise or lower the signal. The method, boiled down:
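After a 24 h treatment of transiently transfected HepG2 cells, total RNA was reverse-transcribed and reporter sequences PCR-amplified, labelled and run on capillary electrophoresis. Reporters sit under cis-regulatory promoters sensing endogenous factors.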

Experiment [13] addresses Transcription factor E2F1 (Homo sapiens) (UniProt Q01094). Kind of experiment: ATG_E2F_CIS: Attagene CIS-FACTORIAL HepG2 Assay for human E2F Transcription Factor 1 (AID 2282935). The following applies: HepG2 Attagene cis-reporter, E2F reporter RNA transcripts; actives raise or lower the signal. The method, boiled down: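 Multiplexed cis-reporter assay: HepG2, transient transfection, 24 h dosing, mRNA quantitation by labeled RT-PCR and CE.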

Sequence of Transcription factor E2F1 (Homo sapiens) (Q01094 whole entry, looked up): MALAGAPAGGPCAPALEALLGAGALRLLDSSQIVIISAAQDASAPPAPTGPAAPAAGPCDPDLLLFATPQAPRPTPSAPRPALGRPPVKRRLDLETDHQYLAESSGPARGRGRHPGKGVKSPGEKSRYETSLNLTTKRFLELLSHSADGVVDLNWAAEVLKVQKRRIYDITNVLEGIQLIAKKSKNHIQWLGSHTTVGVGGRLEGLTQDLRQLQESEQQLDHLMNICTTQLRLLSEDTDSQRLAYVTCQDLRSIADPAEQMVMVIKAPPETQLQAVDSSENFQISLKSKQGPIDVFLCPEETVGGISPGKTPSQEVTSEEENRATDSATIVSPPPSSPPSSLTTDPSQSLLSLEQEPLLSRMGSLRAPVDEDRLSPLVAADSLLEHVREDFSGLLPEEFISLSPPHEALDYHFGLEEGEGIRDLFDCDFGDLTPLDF
Sequence of Aryl hydrocarbon receptor (Homo sapiens) (P35869 whole entry, looked up): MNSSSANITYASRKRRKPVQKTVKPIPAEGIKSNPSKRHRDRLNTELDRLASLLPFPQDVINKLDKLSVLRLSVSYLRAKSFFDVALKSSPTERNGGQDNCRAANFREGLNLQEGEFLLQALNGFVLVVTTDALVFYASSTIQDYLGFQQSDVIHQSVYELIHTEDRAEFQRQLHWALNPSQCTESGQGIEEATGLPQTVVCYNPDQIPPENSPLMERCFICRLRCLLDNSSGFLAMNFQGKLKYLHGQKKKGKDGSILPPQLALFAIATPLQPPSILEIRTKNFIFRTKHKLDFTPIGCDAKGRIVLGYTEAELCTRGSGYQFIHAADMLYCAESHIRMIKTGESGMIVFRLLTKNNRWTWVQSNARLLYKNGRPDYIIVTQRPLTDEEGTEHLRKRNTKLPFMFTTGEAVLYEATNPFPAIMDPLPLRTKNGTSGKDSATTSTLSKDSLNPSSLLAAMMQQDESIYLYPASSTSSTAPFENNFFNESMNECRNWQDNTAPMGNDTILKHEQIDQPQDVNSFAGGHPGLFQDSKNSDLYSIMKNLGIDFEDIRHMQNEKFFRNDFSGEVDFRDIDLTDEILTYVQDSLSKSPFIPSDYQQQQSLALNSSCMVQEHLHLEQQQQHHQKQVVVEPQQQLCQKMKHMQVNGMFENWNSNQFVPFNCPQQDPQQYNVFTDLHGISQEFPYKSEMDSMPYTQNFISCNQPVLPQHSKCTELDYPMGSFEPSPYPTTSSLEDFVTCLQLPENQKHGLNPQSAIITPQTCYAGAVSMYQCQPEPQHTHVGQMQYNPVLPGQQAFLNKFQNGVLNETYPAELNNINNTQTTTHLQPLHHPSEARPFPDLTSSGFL
Sequence of Retinoic acid receptor alpha (Homo sapiens) (P10276 whole entry, looked up): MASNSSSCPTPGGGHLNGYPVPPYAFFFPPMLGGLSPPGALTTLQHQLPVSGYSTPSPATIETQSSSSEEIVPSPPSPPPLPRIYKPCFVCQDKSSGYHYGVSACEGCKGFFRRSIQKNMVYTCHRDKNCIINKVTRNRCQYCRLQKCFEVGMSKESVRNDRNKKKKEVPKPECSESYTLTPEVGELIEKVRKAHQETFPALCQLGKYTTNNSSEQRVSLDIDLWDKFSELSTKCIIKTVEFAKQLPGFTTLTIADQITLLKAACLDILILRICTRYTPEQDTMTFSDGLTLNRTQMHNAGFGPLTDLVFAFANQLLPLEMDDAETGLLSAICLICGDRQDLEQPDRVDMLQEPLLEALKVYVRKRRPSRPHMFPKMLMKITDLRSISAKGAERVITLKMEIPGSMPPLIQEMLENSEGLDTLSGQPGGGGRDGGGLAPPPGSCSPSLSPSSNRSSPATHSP

In the case of `CCCSP(=S)(OCC)Oc1ccc(SC)cc1` (centres undefined), the call in experiment [1], in experiment [2], in experiment [3], in experiment [4], in experiment [5] and in experiment [6] was inactive. Besides, the compound was classed as inactive in experiment [7], in [8], in [9], in [10], in [11] and in [12].

`C[As+](C)(C)CC(=O)[O-]`: the call in experiment [1], in experiment [2], in experiment [3], in experiment [4], in experiment [5] and in experiment [6] was inactive. Further, the outcome in [7], in [8], in experiment [9], in [11] and in experiment [12] was inactive.

Consider `O=C(NC(=O)c1c(F)cccc1F)Nc1cc(Cl)c(F)c(Cl)c1F`, for which the call in experiment [1], in experiment [2], in experiment [3], in experiment [5], in experiment [6] and in experiment [7] was inactive. In addition, the result in [8], in experiment [13], in experiment [10], in experiment [11] and in experiment [12] was inactive. For the same compound, in experiment [4], the half-maximal activity concentration (AC50) – broadly, the concentration at which the activity in the assay is half-maximal – was 0.512 µM (active).

As for `O=CCCl`, the half-maximal activity concentration (AC50) in [1] was 24.7 µM (active); in experiment [2] it was 25 µM (active); in experiment [3], 60.9 µM (active); in experiment [4], 68.5 µM (active); in experiment [5], 84.7 µM (active); in experiment [6] it was 165 µM (active). The half-maximal activity concentration (AC50) in [10] was 183 µM (active); in experiment [12], 38.4 µM (active). In addition, the result in experiment [7], in experiment [8], in experiment [9] and in experiment [11] was inactive.

`CC(C)(C#N)N=NC(C)(C)C#N`: the compound was classed as inactive in [1], in [2], in experiment [3], in [4], in experiment [5] and in experiment [6]. Further, the compound was called inactive in experiment [7], in experiment [8], in [9], in experiment [10], in experiment [11] and in [12].

With `C=CCCl`, the call in experiment [1], in [2], in experiment [3], in experiment [4], in [5] and in experiment [6] was inactive. The call in experiment [7], in experiment [8], in experiment [13], in [10], in experiment [11] and in [12] was inactive.

As for `CC(C)(C)c1ccc(CCOc2ncnc3ccccc23)cc1`, the compound was classed as inactive in [1], in experiment [2], in experiment [3], in experiment [4], in experiment [5] and in experiment [6]. Moreover, the result in experiment [7], in [8], in experiment [9], in [10], in experiment [11] and in experiment [12] was inactive.

For `Cc1cccc(N=Nc2ccc(N(C)C)cc2)c1`, the compound was classed as inactive in experiment [1], in experiment [2], in experiment [3], in [4], in experiment [6] and in experiment [7]. Besides, the outcome in experiment [8], in experiment [9], in experiment [10], in experiment [11] and in experiment [12] was inactive. In [5], the concentration at half-maximal activity (AC50) was 8.37 µM (active).

On to `CCCCCCCCCCBr`, for which the compound was called inactive in experiment [1], in experiment [2], in [4], in experiment [5], in experiment [6] and in experiment [7]. For the same compound, the call in experiment [8], in experiment [13], in [10], in experiment [11] and in experiment [12] was inactive. The AC50 in experiment [3] is 163 µM (active).

As to `O=c1[nH]c(=O)n(Cl)c(=O)n1Cl`, the outcome in [1], in experiment [2], in experiment [3], in experiment [4], in [5] and in [6] was inactive. Besides, the outcome in experiment [7], in [8], in experiment [13], in experiment [10], in experiment [11] and in [12] was inactive.
